# Assay results as given in the supplement of paper PMC12350171.
# Structures can show the parent of a compound that is named as a salt. Unmarked numbers belong to inactive results.
# Tests used:
# Conditions in all cases: 20 µM
# [1] = tested on: Salmonella enterica typhimurium; experiment: growth AUC normalised to DMSO control (fraction of control); higher = less growth inhibition, active = hit call of the paper
# Summary of the method: (§1)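 Hemin and NAD were added to the medium for Haemophilus parainfluenzae. All pathogens, after two anaerobic passages, were inoculated at a starting OD578 of 0.01 into pre-reduced mGAM plates with 20 μM compound and 1% DMSO under breathable seals, and OD578 was read hourly for 24 h in three biological replicates. AUC of each growth curve was obtained with the trapezoidal rule up to the exponential-to-stationary transition and normalised to DMSO controls from the same plate.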
# [2] = tested on: Shigella flexneri; experiment: as above
# Summary of the method: as §1
# [3] = tested on: Vibrio cholerae; experiment: as above
# Summary of the method: as §1
# [4] = tested on: Yersinia pseudotuberculosis; experiment: as above
# Summary of the method: as §1
# [5] = tested on: P. vulgatus RND KO; experiment: growth AUC normalised to DMSO control (median) (fraction of control); higher = less growth inhibition, active = hit call of the paper
# Summary of the method: (§2)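 For normalised area under the curve, growth curves were truncated at entry into stationary phase, integrated by the trapezoidal rule and divided against vehicle wells on the same plate. The curves came from strains passaged twice overnight without oxygen and then grown in mGAM in 96-well plates at a starting OD578 of 0.01. Each well held an approved-drug library compound at 20 μM with 1% DMSO, and OD578 was read hourly for 24 h in an anaerobic incubator. Values are medians of three biological replicates.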
# [6] = tested on: P. vulgatus WT; experiment: as above
# Summary of the method: as §2
# [7] = tested on: S. enterica typhimurium WT; experiment: as above
# Summary of the method: as §2
# [8] = tested on: S. enterica typhimurium tolC KO; experiment: as above
# Summary of the method: as §2
# 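Throughout, for growth AUC normalised to DMSO control (median): active when median AUC fell below 0.1.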
SMILES,growth AUC normalised to DMSO control [1],growth AUC normalised to DMSO control [2],growth AUC normalised to DMSO control [3],growth AUC normalised to DMSO control [4],growth AUC normalised to DMSO control [5],growth AUC normalised to DMSO control [6],growth AUC normalised to DMSO control [7],growth AUC normalised to DMSO control [8]
NS(=O)(=O)c1cc2c(cc1Cl)NC(CC1CCCC1)NS2(=O)=O (stereo not given) [Cyclopenthiazide],1,0.972,0.98,0.971,0.978,0.993,1,0.991
CC[N+](C)(C)Cc1ccccc1Br [Bretylium tosylate],1,1.01,1.02,1.02,0.995,1.03,1,0.999
CCOc1cc(CC(=O)N[C@@H](CC(C)C)c2ccccc2N2CCCCC2)ccc1C(=O)O [Repaglinide],1.03,1.06,1.07,1.02,0.956,1.01,1.01,0.981
CC(N/C(=N\C#N)Nc1ccncc1)C(C)(C)C (stereo not given) [Pinacidil monohydrate],0.991,1,0.998,0.982,1.07,1.06,1.01,0.976
O=C(O)Cc1ccc(-c2ccccc2)cc1 [Felbinac],1.03,0.977,0.996,0.994,1,1.01,1.01,0.988
Clc1ccc2c(c1)C(N1CCNCC1)=Nc1ccccc1O2 [Amoxapine],0.988,1.01,0.8 (active),1.01,0.795,0.759,1.01,0.972
O=C(O)c1cccnc1Nc1cccc(C(F)(F)F)c1 [Niflumic acid],0.989,0.998,0.897,1.01,0.907,0.936,1,0.961
CN(Cc1ccc(C(C)(C)C)cc1)Cc1cccc2ccccc12 [Butenafine hydrochloride],0.974,0.968,0.926,0.99,0.967,0.96,0.995,0.957
C[C@H]1O[C@H](O[C@H]2[C@H](O)[C@@H](O)[C@@H](O[C@@H]([C@H](O)[C@@H](O)C=O)[C@H](O)CO)O[C@@H]2CO)[C@H](O)[C@@H](O)[C@@H]1N[C@H]1C=C(CO)[C@@H](O)[C@H](O)[C@H]1O [Acarbose],1.04,0.995,0.999,1.01,1.01,0.884,1.03,1
Nc1nc(=O)c2c([nH]1)NC[C@@H](CNc1ccc(C(=O)N[C@@H](CCC(=O)O)C(=O)O)cc1)N2C=O [Folinic acid calcium salt],1,0.999,1.01,1,1.01,1.04,1,1
C(=C\c1ccccc1)/CN1CCN(C(c2ccccc2)c2ccccc2)CC1 [Cinnarizine],0.986,0.925,0.895,0.976,1.01,1,0.997,0.965
CC1(C)OC(=O)NC1=O [Dimethadione],0.972,0.995,1.01,0.998,1.02,1,0.99,0.997
CS(=O)(=O)c1ccc(C2=C(c3ccccc3)C(=O)OC2)cc1 [Rofecoxib],1.01,0.99,1.02,0.995,1,1.03,1,0.98
C[C@]12C=CC(=O)C=C1CC[C@@H]1[C@@H]2[C@@H](O)C[C@@]2(C)[C@H]1CC[C@]2(O)C(=O)CO [Prednisolone],0.982,0.96,0.971,0.994,0.976,0.995,0.995,0.998
O=C(Nc1cccc2c(=O)cc(-c3nnn[nH]3)oc12)c1ccc(OCCCCc2ccccc2)cc1 [Pranlukast],1.01,0.991,1,0.95,0.968,0.957,1.01,0.987
COc1ccc(C(=O)c2ccccc2O)c(O)c1 [Dioxybenzone],0.977,0.983,0.909,0.982,0.981,1.01,0.993,0.951
O=C(NCCN1CCOCC1)c1ccc(Cl)cc1 [Moclobemide],0.981,0.961,0.957,1.01,0.994,0.987,0.998,0.996
CC(C)CC(=O)N[C@H](C(=O)N[C@H](C(=O)N[C@@H](CC(C)C)[C@@H](O)CC(=O)N[C@@H](C)C(=O)N[C@@H](CC(C)C)[C@@H](O)CC(=O)O)C(C)C)C(C)C [Pepstatin A],1.01,1.03,1.04,1,1.02,1.05,1.01,0.988
CNNCc1ccc(C(=O)NC(C)C)cc1 [Procarbazine hydrochloride],1,1.02,1,0.992,1.06,1.05,1.01,1
Clc1ccc(C(Cn2ccnc2)OCc2ccsc2Cl)c(Cl)c1 (stereo not given) [Tioconazole],0.986,0.984,0.909,1.07,0.932,0.929,1,0.903
C[C@H](O)C(=O)Nc1c(I)c(C(=O)NC(CO)CO)c(I)c(C(=O)NC(CO)CO)c1I [Iopamidol],1.03,1.08,1.07,1.03,1.08,1.08,1.01,1.01
CN(C/C=C/c1ccccc1)Cc1cccc2ccccc12 [Naftifine hydrochloride],1.01,1.01,0.933,1.04,0.996,1.01,0.998,0.932
O=C(O)CCC(=O)c1ccc(-c2ccccc2)cc1 [Fenbufen],0.999,0.99,0.87,0.986,1.01,0.994,1,0.993
CCOc1ccccc1OCC1CNCCO1 (stereo not given) [Viloxazine hydrochloride],0.997,0.979,0.987,0.961,1,0.985,0.99,0.995
CCOC(=O)[C@@](C)(N)Cc1ccc(O)c(O)c1 [Methyldopate hydrochloride],0.999,1.04,1.06,1.02,0.964,1.02,1.01,1.02
COc1cc(C(=O)OCCCN2CCCN(CCCOC(=O)c3cc(OC)c(OC)c(OC)c3)CC2)cc(OC)c1OC [Dilazep dihydrochloride],1,1.03,1.01,0.989,0.993,0.989,1,0.978
CCc1cccc(CC)c1NC(=O)CN(CC(=O)O)CC(=O)O [Etifenin],0.985,0.99,0.989,0.999,0.998,1.01,1,0.993
NCc1ccc(S(N)(=O)=O)cc1 [Mafenide hydrochloride],1,0.998,1.03,0.969,0.963,0.815,1.01,1
Cc1cc(NS(=O)(=O)c2ccc(N)cc2)no1 [Sulfamethoxazole],0.983,0.984,0.993,0.991,0.951,0.979,0.967,0.959
Cc1c(NC(=O)c2cccnc2)c(=O)n(-c2ccccc2)n1C [Nifenazone],0.976,1,1.01,1.01,0.997,1,1.01,0.996
